Consider 20 compounds from article PMC5540273 (PLoS ONE, 2017).

Common to all, as to settings: concentration: 1 μM, replicates: in singlicate, n = 1
Test [1] relates to BLK.
Test [2] deals with BMPR1A.
The subject of test [3] is BMPR1B.
The test system of test [4] is BMPR2.
Test [5] has as its system BMX.
For test [6], the system named is BRAF.
In test [7] the test system is T1, BRK.
T1 construct: gene PTK6

Test [8] has as its system BRSK1.
Test [9] relates to BRSK2.
Test [10] relates to BTK.

Values joined by “and” are separate entries in the source; they are usually repeats but may differ in a detail not shown here. Equal entries are not always repeated. Where two headings read alike, the source gives them in different places.
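Note: KINOMEscan kinase panel screen.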

Turning to `COc1cc2ncn(-c3cc(OCc4sccc4Cl)c(C(N)=O)s3)c2cc1OC` [GSK448459], the “%Inh” value in test [1] amounted to 32%; in test [2], 0%; in test [3] it was 0%; in test [4], 14%; in test [5] it was 0%; in [6], 0%. Also, the “%Inh” value was 11% in [7], 37% in test [8], 45% in test [9] and 0% in test [10].
Regarding `NS(=O)(=O)c1cccc(-c2ccc3ncc(N4CCOCC4)nc3c2)c1` [GSK1535721], the “%Inh” value was determined as 0% in test [1]; 0% in test [2]; 7% in test [3]; 2% in [4]; 30% in test [5]; 0% in test [6]. Moreover, the “%Inh” value in test [7] was 13%; in test [8], 0%; in [9], 0%; in [10], 1%.
With `CC(=O)Nc1ccc(COc2ccc(Nc3ccnc4cc(-c5ccccn5)ccc34)cc2)cc1.Cl` [GW440148], the “%Inh” value in [1] is listed as 53%; in test [2], 0%; in test [3], 0%; in [4], 1%; in test [5] it was 17%; in test [6] it was 0%. In addition, the “%Inh” value is recorded as 57% in test [7], 0% in test [8], 0% in test [9] and 0% in test [10].
On to `Cc1c2ccc(N(C)c3ccnc(Nc4cccc(S(N)(=O)=O)c4)n3)cc2nn1Cc1ccccc1.Cl.Cl` [GW787226], for which the “%Inh” value in test [1] is 82%; in test [2], 3%; in test [3], 0%; in test [4] it was 1%; in [5] it was 6%; in test [6], 95.8%. The “%Inh” value amounted to 89% in test [7], 0% in test [8], 0% in test [9] and 0% in test [10].
`CCc1nc(-c2cccc(C)c2)c(-c2ccnc(NCc3ccccc3)c2)s1`: the “%Inh” value amounted to 0% in test [1]; 0% in test [2]; 0% in test [3]; 9% in test [4]; 0% in [5]; 38% in [6]. The “%Inh” value was 0% in test [7], 2% in test [8], 0% in test [9] and 0% in test [10].
On to `Cc1c(Cn2c(C)nn3c(=O)cc(N4CCOC(C)C4)nc23)cccc1C(F)(F)F` (centres unmarked) [GSK2344444], for which the “%Inh” value in [1] worked out at 25%; in test [2], 6%; in [3] it was 0%; in [4], 0%; in test [5], 1%; in [6] it was 0%. Also, the “%Inh” value in [7] was determined as 7%; in test [8] it was 0%; in test [9] it was 0%; in test [10] it was 0%.
For the compound `CSc1ccc(-c2cc3ncnc(SCC(=O)O)c3s2)cc1`, the “%Inh” value in test [1] worked out at 10%; in test [2], 0%; in test [3], 0%; in test [4], 0%; in test [5], 0%; in [6], 0%. Also, the “%Inh” value in test [7] came out at 4%; in [8], 6%; in test [9], 10%; in test [10], 0%.
For `Cn1cc(-c2ccc3c(c2)CCN3C(=O)Cc2ccccc2Cl)c2c(N)ncnc21` [GSK2608885], the “%Inh” value in test [1] came to 99.2%; in [2], 10%; in [3], 0%; in test [4], 0%; in test [5], 93.2%; in test [6], 90.5%. Moreover, the “%Inh” value is on record as 95.3% in test [7], 0% in test [8], 6% in test [9] and 95.6% in [10].
As to `Fc1ccc(-c2nn3c(OCC(F)(F)F)cccc3c2-c2ccncc2)cc1` [GW514784], the “%Inh” value was found to be 43% in test [1]; 0% in [2]; 0% in [3]; 1% in [4]; 2% in [5]; 44% in test [6]. Moreover, the “%Inh” value was 1% in test [7], 0% in [8], 0% in test [9] and 31% in test [10].
In the case of `COc1ccc(CNC(=O)NC2CCN(c3ccnc(Nc4ccc(OC)cc4)n3)C2)cc1` (centres unmarked) [GSK1379727], the “%Inh” value in test [1] was 43%; in test [2], 0%; in test [3], 0%; in test [4], 30%; in [5], 6%; in [6], 0%. In addition, the “%Inh” value in [7] is on record as 9%; in test [8] it was 0%; in test [9] it was 0%; in test [10], 12%.
On to `Fc1ccc(-c2ncn(CCCN3CCOCC3)c2-c2ccccn2)cc1` [SB-211742], for which the “%Inh” value in [1] is given as 9%; in [2] it was 7%; in test [3], 0%; in test [4] it was 0%; in [5] it was 0%; in test [6], 0%. Further, the “%Inh” value in [7] turned out to be 2%; in test [8] it was 6%; in test [9] it was 14%; in test [10], 15%.
`CC(C)(CN)c1nc(-c2ccc(Cl)c(O)c2)c(-c2ccncc2)[nH]1.O=C(O)C(F)(F)F` [SB-477794]: the “%Inh” value in test [1] (1 µM) was 98.2% and 98%; in test [2] (1 µM) it was 37% and 47%; in test [3], 99.9%; in test [4] (1 µM), 32% and 33%; in test [5] (1 µM), 0% and 40%; in test [6] (1 µM), 97.8% and 98.5%. The “%Inh” value in test [7] (1 µM) was 99.7% and 99.6%; in test [8] (1 µM) it was 0% and 20%; in test [9] (1 µM) it was 0% and 22%; in test [10] (1 µM) it was 43% and 71%.
For `O=c1cc(N2CCOCC2)nc2n(Cc3cccc(F)c3)ccn12` [GSK2297430], the “%Inh” value is 32% in [1]; 0% in test [2]; 0% in test [3]; 0% in [4]; 12% in [5]; 6% in test [6]. Also, the “%Inh” value came out at 23% in [7], 0% in test [8], 0% in test [9] and 0% in test [10].
With `Cl.Oc1cccc(Nc2ccnc3cc(-c4ccncc4)ccc23)c1` [GW494601], the “%Inh” value in test [1] turned out to be 99.1%; in test [2], 84%; in [3], 99.9%; in [4], 30%; in [5] it was 28%; in test [6] it was 76%. Besides, the “%Inh” value in [7] came to 90%; in test [8], 14%; in [9], 4%; in test [10] it was 46%.
As for `NCCNS(=O)(=O)c1ccc(-c2ccnc3[nH]ccc23)cc1` [GSK977617], the “%Inh” value in test [1] (1 µM) was 49% and 16%; in test [2] (1 µM) it was 10% and 0%; in test [3] (1 µM), 0% and 22%; in test [4] (1 µM), 18% and 27%; in [5] (1 µM), 2% and 0%; in test [6], 0%. For the same compound, the “%Inh” value in test [7] (1 µM) is 0% and 9%; in test [8] (1 µM) it was 28% and 5%; in test [9] (1 µM), 25% and 0%; in [10], 0%.
As to `COc1ccc(Nc2nccc(N3CCC(NC(=O)Nc4cccc(C(C)=O)c4)C3)n2)cc1` (centres unmarked) [GSK1379731], the “%Inh” value is recorded as 35% in test [1]; 0% in test [2]; 0% in test [3]; 0% in test [4]; 0% in test [5]; 0% in test [6]. In addition, the “%Inh” value in test [7] amounted to 7%; in test [8] it was 0%; in [9] it was 0%; in test [10], 0%.
In the case of `CC(C)Oc1ccc2c(-c3ccnc(Nc4ccc(N5CCN(C)CC5)cc4)n3)cnn2n1` [GW696155], the “%Inh” value in test [1] was found to be 23%; in [2], 0%; in test [3] it was 90.5%; in test [4], 19%; in test [5], 4%; in [6], 43%. The “%Inh” value is listed as 6% in test [7], 0% in test [8], 0% in test [9] and 20% in test [10].
`Cl.Cl.Cl.Fc1ccc(-c2ncn(C3CCNCC3)c2-c2ccnc(Nc3ccccc3)n2)cc1` [SB-238039]: the “%Inh” value in test [1] (1 µM) was 56% and 27%; in test [2] it was 0%; in [3], 0%; in test [4] (1 µM), 42% and 11%; in test [5], 0%; in [6] (1 µM), 19% and 0%. Further, the “%Inh” value was 0% and 19% in test [7] (1 µM); 0% and 29% in test [8] (1 µM); 7% and 9% in [9] (1 µM); 0% and 9% in [10] (1 µM).
Regarding `Cc1ccc(NC(=O)c2ccnc(N3CCN(C)CC3)c2)cc1-c1ccc(C(=O)NCC2CC2)cc1` [GW775604], the “%Inh” value in test [1], in test [2], in test [3], in test [4], in [5] and in [6] was 0% throughout. Moreover, the “%Inh” value in test [7], in [8], in test [9] and in test [10] was 0% in each case.
`Cl.Nc1ncnc2occ(-c3ccc(NC(=O)Nc4cc(C(F)(F)F)ccc4F)cc3)c12` [SB-707548]: the “%Inh” value in [1] is recorded as 44%; in test [2], 0%; in test [3], 0%; in test [4] it was 1%; in [5], 82%; in test [6] it was 71%. Further, the “%Inh” value in [7] worked out at 3%; in test [8], 20%; in [9], 0%; in test [10] it was 21%.
